# Test results as given in publication PMC7862700, “An all-to-all approach to the identification of sequence-specific readers for epigenetic DNA modifications on cytosine”.
# Experiments:
# Assay in all cases: DAPPL (digital affinity profiling via proximity ligation, sequencing); 10 mM Tris-HCl pH 7.5, 50 mM NaCl, 1 mM DTT, 4% glycerol, room temperature, 30 min; GST-TFs on glutathione beads, 16-mer random dsDNA library, 0.1% formaldehyde crosslink after washing; high values mean tight binding
# Conditions in all cases: protein: recombinant; tags: N-terminal GST; dsDNA, one strand shown
# [1] = biological target: T1, FLI1 (Homo sapiens, UniProt Q01543 1-452)
# T1 sequence: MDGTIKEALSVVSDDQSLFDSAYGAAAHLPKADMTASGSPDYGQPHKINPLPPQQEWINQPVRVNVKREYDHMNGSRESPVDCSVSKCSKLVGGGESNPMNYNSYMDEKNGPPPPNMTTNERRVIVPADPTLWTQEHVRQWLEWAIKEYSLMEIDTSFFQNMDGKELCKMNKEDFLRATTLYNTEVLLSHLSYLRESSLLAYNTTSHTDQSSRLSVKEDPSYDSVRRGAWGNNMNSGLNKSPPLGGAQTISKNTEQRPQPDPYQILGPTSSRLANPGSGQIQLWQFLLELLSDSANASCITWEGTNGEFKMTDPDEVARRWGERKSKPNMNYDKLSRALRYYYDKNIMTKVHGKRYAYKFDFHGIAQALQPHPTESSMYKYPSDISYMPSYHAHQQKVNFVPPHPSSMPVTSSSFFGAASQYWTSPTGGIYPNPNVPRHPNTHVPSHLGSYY
# How it was run: (§1)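 Pools were built from human transcription factors expressed in yeast as GST fusions, captured on glutathione beads and DNA-barcoded, along with a tag-only sample. Incubation with 200 nmole of a 16-mer random double-stranded DNA library lasted 30 min at room temperature in Tris/NaCl/DTT/glycerol buffer, and was followed by washing, 0.1% formaldehyde crosslinking, proximity ligation, PCR amplification and Illumina NextSeq500 sequencing. Binding signal is the quotient of each hexamer's read frequency for a factor and its frequency for the tag-only sample.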
# [2] = biological target: T2, GABPA (Homo sapiens, UniProt Q06546 1-454)
# T2 sequence: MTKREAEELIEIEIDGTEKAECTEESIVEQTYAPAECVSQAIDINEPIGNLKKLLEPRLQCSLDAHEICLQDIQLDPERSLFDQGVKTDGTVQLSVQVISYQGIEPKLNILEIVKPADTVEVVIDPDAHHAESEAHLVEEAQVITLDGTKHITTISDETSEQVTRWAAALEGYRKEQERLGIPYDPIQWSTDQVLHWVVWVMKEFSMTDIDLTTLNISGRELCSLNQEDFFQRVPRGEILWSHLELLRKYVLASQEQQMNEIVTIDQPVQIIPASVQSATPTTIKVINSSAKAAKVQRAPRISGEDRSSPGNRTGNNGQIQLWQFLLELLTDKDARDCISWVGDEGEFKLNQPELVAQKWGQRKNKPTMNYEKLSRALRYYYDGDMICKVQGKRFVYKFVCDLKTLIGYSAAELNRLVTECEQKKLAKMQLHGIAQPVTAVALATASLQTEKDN
# How it was run: as §1
# [3] = biological target: T3, EHF (Homo sapiens, UniProt Q9NZC4 1-300)
# T3 sequence: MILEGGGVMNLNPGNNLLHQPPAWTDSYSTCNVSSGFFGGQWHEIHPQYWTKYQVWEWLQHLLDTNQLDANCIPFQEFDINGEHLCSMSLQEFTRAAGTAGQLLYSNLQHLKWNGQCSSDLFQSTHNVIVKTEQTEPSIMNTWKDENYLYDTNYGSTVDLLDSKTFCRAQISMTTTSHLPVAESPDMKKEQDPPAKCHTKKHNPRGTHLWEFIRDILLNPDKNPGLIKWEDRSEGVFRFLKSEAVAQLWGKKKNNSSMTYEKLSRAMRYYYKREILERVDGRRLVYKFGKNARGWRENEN
# How it was run: as §1
# [4] = biological target: T4, ELK3 (Homo sapiens, UniProt P41970 1-407)
# T4 sequence: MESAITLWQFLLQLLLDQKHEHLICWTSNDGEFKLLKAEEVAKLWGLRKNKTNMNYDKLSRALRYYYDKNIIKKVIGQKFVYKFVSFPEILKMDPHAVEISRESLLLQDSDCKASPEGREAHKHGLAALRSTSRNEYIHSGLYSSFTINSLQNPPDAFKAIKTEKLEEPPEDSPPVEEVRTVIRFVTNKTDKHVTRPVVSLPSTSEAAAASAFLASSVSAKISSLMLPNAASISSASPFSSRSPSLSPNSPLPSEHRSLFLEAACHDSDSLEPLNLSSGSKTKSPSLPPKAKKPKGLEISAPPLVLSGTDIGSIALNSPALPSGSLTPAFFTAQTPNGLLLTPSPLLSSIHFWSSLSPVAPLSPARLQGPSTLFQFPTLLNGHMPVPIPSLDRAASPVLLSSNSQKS
# How it was run: as §1
# [5] = biological target: ETV5 (Homo sapiens, UniProt P41161 1-510)
# Sequence of ETV5 (P41161 whole entry): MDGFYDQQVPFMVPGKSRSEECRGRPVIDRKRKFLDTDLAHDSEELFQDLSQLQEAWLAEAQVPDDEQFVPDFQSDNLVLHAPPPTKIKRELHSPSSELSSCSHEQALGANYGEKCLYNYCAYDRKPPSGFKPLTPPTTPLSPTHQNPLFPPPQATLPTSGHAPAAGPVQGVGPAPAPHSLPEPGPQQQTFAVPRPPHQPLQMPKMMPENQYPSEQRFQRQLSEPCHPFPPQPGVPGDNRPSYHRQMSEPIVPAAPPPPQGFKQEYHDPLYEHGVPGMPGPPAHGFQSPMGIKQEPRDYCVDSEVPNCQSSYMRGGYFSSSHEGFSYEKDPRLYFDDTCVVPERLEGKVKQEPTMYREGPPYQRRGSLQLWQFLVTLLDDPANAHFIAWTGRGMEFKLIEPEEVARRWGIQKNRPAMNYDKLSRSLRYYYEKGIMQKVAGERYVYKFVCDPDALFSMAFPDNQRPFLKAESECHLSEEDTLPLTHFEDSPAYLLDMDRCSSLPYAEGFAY
# How it was run: as §1
# [6] = biological target: T5, ETV2 (Homo sapiens, UniProt O00321 1-342)
# T5 sequence: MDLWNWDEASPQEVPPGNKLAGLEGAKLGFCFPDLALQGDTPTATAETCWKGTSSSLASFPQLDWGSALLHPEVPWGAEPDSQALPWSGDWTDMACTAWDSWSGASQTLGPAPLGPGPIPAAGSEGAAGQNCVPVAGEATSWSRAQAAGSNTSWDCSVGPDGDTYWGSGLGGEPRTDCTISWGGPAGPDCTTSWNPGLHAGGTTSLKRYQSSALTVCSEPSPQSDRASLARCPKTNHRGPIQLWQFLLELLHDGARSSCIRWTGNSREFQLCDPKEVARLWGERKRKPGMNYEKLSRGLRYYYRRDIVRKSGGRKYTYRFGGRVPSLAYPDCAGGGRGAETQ
# How it was run: as §1
# [7] = biological target: T6, ELF3 (Homo sapiens, UniProt P78545 1-371)
# T6 sequence: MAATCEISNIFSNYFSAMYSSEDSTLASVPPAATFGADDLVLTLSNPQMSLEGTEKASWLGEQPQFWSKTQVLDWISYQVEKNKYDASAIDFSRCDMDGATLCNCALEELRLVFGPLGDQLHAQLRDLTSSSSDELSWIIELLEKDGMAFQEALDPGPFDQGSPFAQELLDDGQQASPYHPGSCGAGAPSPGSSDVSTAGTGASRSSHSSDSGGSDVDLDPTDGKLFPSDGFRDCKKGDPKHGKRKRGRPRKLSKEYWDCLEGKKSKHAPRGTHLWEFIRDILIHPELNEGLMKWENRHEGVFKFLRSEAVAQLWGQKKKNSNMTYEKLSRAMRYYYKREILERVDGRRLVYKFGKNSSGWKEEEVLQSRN
# How it was run: as §1
# [8] = biological target: T7, ERF (Homo sapiens, UniProt P50548 1-548)
# T7 sequence: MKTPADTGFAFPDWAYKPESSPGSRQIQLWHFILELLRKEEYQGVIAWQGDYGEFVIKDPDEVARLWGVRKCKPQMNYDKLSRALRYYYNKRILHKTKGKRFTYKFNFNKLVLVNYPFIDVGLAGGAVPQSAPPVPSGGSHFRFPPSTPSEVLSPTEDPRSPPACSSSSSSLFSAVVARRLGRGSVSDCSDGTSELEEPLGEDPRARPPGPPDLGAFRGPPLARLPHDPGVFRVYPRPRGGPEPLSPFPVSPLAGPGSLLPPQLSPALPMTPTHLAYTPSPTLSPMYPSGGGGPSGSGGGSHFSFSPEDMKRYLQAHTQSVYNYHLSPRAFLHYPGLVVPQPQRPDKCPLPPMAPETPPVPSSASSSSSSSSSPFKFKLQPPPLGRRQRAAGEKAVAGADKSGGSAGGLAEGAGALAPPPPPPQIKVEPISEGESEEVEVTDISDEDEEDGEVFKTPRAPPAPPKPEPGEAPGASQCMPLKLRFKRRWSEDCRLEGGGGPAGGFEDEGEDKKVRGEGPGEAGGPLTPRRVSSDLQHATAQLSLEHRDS
# How it was run: as §1
# [9] = biological target: T8, ETV7 (Homo sapiens, UniProt Q9Y603 1-341)
# T8 sequence: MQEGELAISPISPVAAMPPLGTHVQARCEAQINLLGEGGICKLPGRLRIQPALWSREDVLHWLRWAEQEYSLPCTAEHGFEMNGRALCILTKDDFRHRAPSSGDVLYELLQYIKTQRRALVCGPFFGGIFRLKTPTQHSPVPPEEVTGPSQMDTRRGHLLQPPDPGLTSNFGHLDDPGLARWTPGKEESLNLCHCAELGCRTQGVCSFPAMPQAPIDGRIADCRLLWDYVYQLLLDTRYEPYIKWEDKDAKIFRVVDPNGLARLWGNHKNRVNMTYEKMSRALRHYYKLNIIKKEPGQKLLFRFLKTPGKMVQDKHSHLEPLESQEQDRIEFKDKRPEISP
# How it was run: as §1
sequence,measurement,setting,value
TGGGTA,binding signal,[1],"1.04 fold enrichment (6-mer frequency, TF over GST control)"
same,binding signal,[2],"1.05 fold enrichment (6-mer frequency, TF over GST control)"
same,binding signal,[3],"1.01 fold enrichment (6-mer frequency, TF over GST control)"
same,binding signal,[4],"1.12 fold enrichment (6-mer frequency, TF over GST control)"
same,binding signal,[5],"1.02 fold enrichment (6-mer frequency, TF over GST control)"
same,binding signal,[6],"1.14 fold enrichment (6-mer frequency, TF over GST control)"
same,binding signal,[7],"1.1 fold enrichment (6-mer frequency, TF over GST control)"
same,binding signal,[8],"1.14 fold enrichment (6-mer frequency, TF over GST control)"
same,binding signal,[9],"1.01 fold enrichment (6-mer frequency, TF over GST control)"
